Bioassay records (PubChem)
The list is not random: actives were taken first. Their share in the collection is about 6.1%.
S2 tox: Viability Counterscreen for Primary qHTS for Inhibitors of ATXN expression; S2 cells (HEK-293 line with an ATXN2-luciferase reporter) viability, CellTiter-Fluor protease fluorescence, 24 h; Potency, µM (series often up to 56.7 µM), hits mostly cytotoxic; 400,000 tested, 0.49% active; further: nearly all actives have a fitted effect of over 40% in size
VP16 counter: VP16 counterscreen qHTS for inhibitors of ROR gamma transcriptional activity. Drosophila S2 Gal4-VP16 UAS-luciferase, luminescence, 20 h. Potency, µM (doses to about 53.6 µM), for the others: at the top dose activity, negative = inhibition, most hits filed as inhibitors. AID 2546, 2010. 310,000 tested, 3.5% active;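 further: Gal4-VP16 expression switched on by copper sulfate through the metallothionein promoter; on the % scale 0 is the no-effect control and ±100 the full control effect; nearly all actives have a fitted effect of over 50% in size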
HepG2 viability: qHTS for Inhibitors of TGF-b: Cytotox Counterscreen | HepG2 CAGA-GFP viability, ATP luminescence, 18 h | Potency, µM (titrated, usually from 46.1 µM), without a hit: at the top dose activity change, negative = cytotoxicity, hits mostly cytotoxic | 410,000 tested, 0.76% active | AID 588856, 2011
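CellTiter-Glo luminescence gave cytotoxicity after 18 hours at 37 degrees C. The cells were HepG2 CAGA-GFP in 1% FBS DMEM, stimulated with 500 pg/mL TGF-beta after compound addition. %Activity was normalised to no-cell wells (complete cell-killing) and DMSO (no toxicity), and curves were fitted and classified.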
ATXN2 expr inh: Primary qHTS for Inhibitors of ATXN expression; HEK-293 ATXN2-luciferase reporter, luminescence, 24 h; Potency, µM (series often up to 57 µM), for the others: at the highest dose activity change, negative = inhibition, hits mostly inhibitors; 360,000 tested, 0.72% active; AID 1745845, 2022; further: on the % scale 0 is the no-effect control and ±100 the full control effect; nearly all actives have a fitted effect of over 55% in size
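ATXN2-luciferase reporter cells (luciferase flanked by upstream and downstream ATXN2 gene portions) were treated 24 h at 37 °C with compounds at up to 57 uM. SteadyGlo luminescence gave expression; GF-AFC fluorescence gave viability.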
TGFb inhibitor: qHTS for Inhibitors of TGF-b. HepG2 CAGA-GFP TGF-b/SMAD3 reporter, GFP fluorescence, 18 h; TGF-beta stimulated, 500 pg/mL final. Potency, µM (series often up to 46.1 µM), without a hit: top-dose activity, negative = inhibition, actives largely listed as inhibitors. 410,000 tested, 1.2% active; further: on the % scale 0 is the no-effect control and ±100 the full control effect; nearly all actives have a fitted effect of over 65% in size
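TGF-beta reporter screen: HEPG2 CAGA-GFP, 1% FBS, 500 pg/mL TGF-beta final, 18 h; per-cell GFP summed per well; curves fitted and categorized by class.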
RORgamma inh: qHTS for inhibitors of ROR gamma transcriptional activity; 310,000 tested, 5.4% active; Drosophila S2 Gal4-RORgamma UAS-luciferase reporter, 20 h; Potency, µM (titrated, usually from 53.6 µM), for inactives: at the top dose activity change, negative = inhibition, actives largely listed as inhibitors; AID 2551, 2010; further: on the % scale 0 is the no-effect control and ±100 the full control effect; nearly all actives have a fitted effect of over 60% in size
Target sequence (P51450 whole entry, looked up, the tested form may be a part): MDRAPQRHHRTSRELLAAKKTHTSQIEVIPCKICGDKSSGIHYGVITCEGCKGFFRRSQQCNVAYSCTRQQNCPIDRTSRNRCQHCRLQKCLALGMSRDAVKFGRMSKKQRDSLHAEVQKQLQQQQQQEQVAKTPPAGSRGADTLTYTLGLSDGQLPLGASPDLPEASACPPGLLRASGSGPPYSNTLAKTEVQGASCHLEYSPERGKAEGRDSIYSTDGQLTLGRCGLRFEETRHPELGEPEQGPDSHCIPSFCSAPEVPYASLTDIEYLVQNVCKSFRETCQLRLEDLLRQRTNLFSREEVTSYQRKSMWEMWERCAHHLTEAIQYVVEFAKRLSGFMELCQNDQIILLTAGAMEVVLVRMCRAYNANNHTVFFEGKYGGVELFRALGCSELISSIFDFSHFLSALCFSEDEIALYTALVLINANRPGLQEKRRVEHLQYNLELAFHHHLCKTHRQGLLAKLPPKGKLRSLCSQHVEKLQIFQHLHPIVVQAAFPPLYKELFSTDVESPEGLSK
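Drosophila S2 cells stably expressing Gal4-DBD/mouse RORγ fusion under metallothionein promoter plus UAS-luciferase; compound 1 h, then 700 uM CuSO4 induction for 20 h at ambient temperature; inhibition read as reduced luminescence.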
Starred values were filed as active, the others as inactive; i = inactive; ? = inconclusive; · = no result given; [ ] = another dose, or the depositor's remark. The call rests on the fitted dose curve; in most records, active means well fitted curve in the direction sought with a large enough effect; inconclusive means small, poorly fitted or top-dose-only effect, or another doubt; inactive means no such curve, though single readings can be large; an effect the other way counts as inactive or inconclusive. Potency means the concentration at half of the fitted maximal effect.

SMILES	S2 tox	VP16 counter	HepG2 viability	ATXN2 expr inh	TGFb inhibitor	RORgamma inh
COc1cccc(-c2nnc(NC(=O)C3CCCCC3)o2)c1	i	11µM*	5%	14%	4%	3.5µM*
CC(=O)c1ccc(NC(=S)NC(C)CCc2ccccc2)cc1 (stereo not given)	i	20µM*	-42%	7%	13µM*	7.9µM*
COc1ccc(NS(=O)(=O)c2cc(NC(=O)C3=NN(c4ccccc4)C(=O)CC3)ccc2C)cc1	i	·	-33%	-3%	-3%	·
CCOC(=O)CCN1C(=O)[C@@H]2[C@H]3C(=CC[C@H]2C1=O)C(=O)[C@H]1O[C@H]1[C@H]3O	·	-84%[10 µM]	·	·	·	2.2µM*
COc1ccc(-c2nc3sc(CCNS(=O)(=O)c4c(C)cc(C)cc4C)c(C)n3n2)cc1	·	·	2%	·	?	·
COc1cccc(C(=O)Nc2nnc(-c3ccc(F)cc3)o2)c1	?	1.8µM*	-27%	?	-24%	5µM*
COc1ccc(-c2nc(CSCC(=O)NCCc3ccc(OC)c(OC)c3)c(C)o2)cc1	·	·	-33%	·	?	·
Cc1ccc(NC(=O)CN(C)S(=O)(=O)c2cccs2)cc1C	i	7.9µM*	-20%	33%	-18%	?
CN(C)C(=S)NC(=NCc1ccc([N+](=O)[O-])cc1)c1ccccc1	i	-21%	3%	?	2%	20µM*
C[C@@H]1CN([C@H](C)CO)C(=O)c2cc(NC(=O)Nc3ccc(C(F)(F)F)cc3)ccc2O[C@H]1CN(C)Cc1ccc(Cl)c(Cl)c1	13µM*	·	-111%	?	11µM*	·
O=C(Nc1ncc(Cc2cccc(C(F)(F)F)c2)s1)c1ccc(-c2cccc([N+](=O)[O-])c2)o1	?	4.5µM*	-14%	-23%	-7%	7.1µM*
CCOC(=O)c1cnc2ccc(OCC)cc2c1N(C)Cc1ccccc1	i	?	-36%	-29%	?	14µM*
Cc1cc(=S)[nH]c2c(C)cccc12	?	?	3%	-6%	25%	11µM*
COc1ccc2c(c1)c1c(c(=O)n(-c3ccccc3C)c(=O)n1Cc1c(F)cccc1Cl)n2C	i	·	10%	0%	0%	·
CCOC(=O)Cc1cc(=O)n2[nH]c(-c3ccc(Cl)cc3)cc2n1	i	-4%	-21%	20%	-5%	-22%
COc1cccc(NC(=O)Nc2ccc3nc(C)c(C)nc3c2)c1	i	19%	-12%	14%	-7%	?
O=C(Nc1ccc2c(c1)CCC2)c1ccc(Br)o1	i	-5%	-46%	33%	-3%	1%
Cc1cc(C)cc(OCCCn2c(-c3ccc(Cl)cc3)nc3ccccc3c2=O)c1	i	·	-15%	6%	-30%	·
Cc1ccc2c(NC(=S)NC(=O)c3ccccc3)cccc2n1	i	?	-9%	-5%	-30%	16µM*
CC1=C(CC/C(C)=N/NC(N)=S)C(C)(C)CCC1	?	2.8µM*	-21%	?	-17%	1.8µM*
CN1CCN(C(=S)Nc2ccccc2Cl)CC1	i	4%	-1%	-5%	1%	-8%
CCOC(=O)c1cc2c(=O)n3ccccc3nc2n(CCOC)c1=NC(=O)C(C)(C)C	·	2%	7.9µM*	-3%	1%	28%
CCC(=O)N1CCN(c2ccc(NC(=S)NC(=O)c3ccc(OC)c([N+](=O)[O-])c3)cc2)CC1	i	5µM*	-18%	-26%	-1%	7.1µM*
O=C(N/N=C/c1sc(=O)n(Cc2ccc(Br)cc2)c1Cl)c1ccco1	·	?	-89%	?	?	11µM*
COc1cc(/C=N/NC(=Nc2ccc(C)cc2)c2nc3ccccc3s2)ccc1O	i	?	-1%	?	?	7.1µM*
SMILES	S2 tox	VP16 counter	HepG2 viability	ATXN2 expr inh	TGFb inhibitor	RORgamma inh
Cc1cc(C)nc(SC2=CS(=O)(=O)c3ccccc32)n1	?	29%	-37%	?	3%	-36%
COc1ccc(CCNC(=O)c2cc(Nc3ccccc3)nc3ccccc23)cc1OC	·	·	-5%	·	0%	·
COc1ccc(/C=N/NC(=O)c2[nH]c3ccc(Br)cc3c2-c2ccccc2)cc1	i	11µM*	-35%	-27%	?	10µM*
CC(NC(=S)NC(=O)c1ccccc1Br)c1ccccc1 (stereo not given)	i	7.1µM*	-18%	4%	?	6.3µM*
O=S(=O)(c1ccc(N2CCC(c3ccc(Cl)cc3)=N2)cc1)N(CCO)CCO	·	-19%	20µM*	-27%	?	10%
O=C(NCc1ccncc1)C1Cc2c(-c3ccccc3Oc3ccccc3)ccnc2O1 (stereo not given)	?	·	-57%	0%	14µM*	·
CC(C)c1ccc(S(=O)(=O)/N=C2\C=C(NS(=O)(=O)c3ccccc3)C(=O)c3ccccc32)cc1	?	2%	-46%	-5%	?	-2%
O=C(Nc1nnc(-c2cccs2)o1)c1ccco1	i	6.3µM*	-1%	13%	-14%	2.5µM*
Cc1c(NC(=O)C(F)(F)F)ccc2nc3c(=O)n(C)c(=O)n(C)c3nc12	i	·	-41%	11%	16%	·
CCN(CC)S(=O)(=O)c1ccc(N/N=C(\C)c2ccc3c(c2)OCO3)c([N+](=O)[O-])c1	i	-10%	5%	-31%	-2%	-25%
Cc1sc2nc[nH]c(=S)c2c1-c1ccccc1	?	0.63µM*	-86%	-31%	0%	0.28µM*
CCN(CC)C(=S)Sc1c(-c2ccccc2)c2cc(Cl)ccc2[nH]c1=O	i	7.9µM*	-3%	-16%	?	8.9µM*
Oc1[nH]c2ccccc2c1N=NC(=S)NCC1CCCO1 (stereo not given)	i	-10%	-9%	?	-9%	-13%
COc1ccccc1CNC(=O)c1ccc2nc(-c3ccccc3)c(-c3ccccc3)nc2c1	?	·	-2%	-2%	-19%	·
O=c1c(-c2cc(F)cc(F)c2)nc2cnc(N3CCOCC3)nc2n1C1CC1	·	-16%	·	·	·	-12%
O=CN/N=C/c1c(O)ccc2ccccc12	?	2.8µM*	-5%	·	2%	0.79µM*
C/C(=N\NC(=O)c1cccc2ccccc12)c1cccs1	i	21%	5%	21%	0%	-13%
CCCC[n+]1ccn(C2=C([O-])c3ccccc3C(=O)/C2=N\S(=O)(=O)c2ccccc2)c1	?	?	11µM*	?	8.9µM*	?
Cc1ccc(-n2c(=O)c3c(c4cc(C)ccc4n3C)n(CC(=O)NCc3ccccc3)c2=O)cc1	i	·	-23%	5%	-12%	·
O=C(CCCn1c2ccccc2c(=O)c2ccccc21)Nc1ccc(F)cc1Cl	i	·	-2%	-21%	-2%	·
Cc1cc(NC(=O)CSc2nc(-c3cccc(F)c3)nc3c2c(=O)n(C)c(=O)n3C)no1	i	·	-2%	4%	-25%	·
Cc1ccc(Cn2c(N/N=C/c3ccncc3)nc3c2c(=O)n(C)c(=O)n3C)cc1	i	10µM*	-10%	8%	21%	-44%
